Screens from PubChem.
GluA2 TARP mod: modulators of GluA2-stargazin AMPA receptor complexes, primary screen, cell-based, membrane potential dye. Voltage-dependent calcium channel gamma-2 subunit (Mus musculus) + Glutamate receptor 2 …. 3.5% of 40,000 active. HEK293 GluA2+stargazin, membrane potential dye (FDSS), glutamate EC50; hits were called plate by plate, in both directions. AID 1259245, 2017. calls only at 30 µM;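 active means any of four per-well response measures lying three or more SD from its plate-wide compound average, in either direction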
GIRK2 activator: activators of NPY4-receptor-primed GIRK2 channels, summary, cell-based, HEK293, thallium flux. G protein-activated inward rectifier potassium channel 2 (Homo sapiens), P48051. HEK293 GIRK2/NPY4 cells, thallium flux fluorescence. activation (% efficacy), % for hits at 37.5 µM. 34,000 tested, under 10 active;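 active means primary screen hit, no activity in plain HEK293 cells, and in GIRK2-only cells above 5% efficacy rising with concentration; inactive means the rest, including fluorescent compounds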;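 further: efficacy is normalized control-subtracted fluorescence 15 s after thallium addition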
Target sequence (P48051 whole entry, looked up): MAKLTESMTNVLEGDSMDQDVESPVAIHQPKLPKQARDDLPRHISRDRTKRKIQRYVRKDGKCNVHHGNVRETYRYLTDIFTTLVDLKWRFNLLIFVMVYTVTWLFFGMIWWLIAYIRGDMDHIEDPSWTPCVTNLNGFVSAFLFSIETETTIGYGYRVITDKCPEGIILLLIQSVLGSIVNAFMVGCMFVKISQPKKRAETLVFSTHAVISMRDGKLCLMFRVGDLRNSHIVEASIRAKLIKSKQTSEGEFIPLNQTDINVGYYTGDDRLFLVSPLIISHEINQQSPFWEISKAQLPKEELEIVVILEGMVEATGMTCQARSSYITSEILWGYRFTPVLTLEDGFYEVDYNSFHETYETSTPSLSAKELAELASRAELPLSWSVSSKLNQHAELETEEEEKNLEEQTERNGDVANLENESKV
Hits are given with their value; – = inactive; · = no result given; + = active, no number; [ ] = remark or other dose. Shown is part of a subset that was picked to be rich in hits.

SMILES | GluA2 TARP mod | GIRK2 activator
O=C(Nc1ccc(F)cc1)N1CCC2(CC1)NC(=O)N(Cc1ccc(Cl)cc1)C2=O | · | –
O=C(Nc1cc(-c2ccco2)nn1CCO)C1(c2ccccc2)CCOCC1 | – | –
COc1ccc(C(=O)Oc2c(S(=O)(=O)c3ccccc3)c(C)nn2C(C)(C)C)cc1 | – | ·
COc1ccc(/C=C2\Oc3c4c(cc(C)c3C2=O)OCN(C2CC2)C4)cc1OC | – | –
CCc1cc2cc(C(=O)Nc3ccc(F)cc3)sc2s1 | – | ·
CCc1cc(S(=O)(=O)NC2CC(C)(C)NC(C)(C)C2)ccc1OC | – | ·
O=C(c1ccc(Br)o1)N(C(=O)N1CCCCC1)c1ccc(Cl)cc1 | + | ·
COC(=O)c1ccsc1NC(=O)CC1Nc2ccccc2NC1=O (stereo not drawn) | – | ·
COc1cccc(-n2nnc3c(N4CCN(C(=O)c5ccc6ccccc6c5)CC4)ncnc32)c1 | – | ·
O=C(C1CC1)N1CCc2ccc(NS(=O)(=O)c3ccc4c(c3)CCCC4)cc21 | + | –
COc1ccc(Br)cc1S(=O)(=O)N1CCCCCC1 | + | ·
COc1ccc(CCNC(=O)Nc2ccc3c(c2)N(S(=O)(=O)c2ccccc2)CCC3)cc1 | + | ·
Cc1nn(C(=O)c2ccc(Cl)cc2)c(C)c1NC(=O)c1ccc(Cl)cc1 | · | –
O=C(c1cc2cc([N+](=O)[O-])ccc2s1)N(CCN1CCOCC1)c1nc2ccc(F)cc2s1 | + | ·
COc1ccccc1C1(C(=O)N2CCC(c3ccsc3)CC2)CCOCC1 | + | –
O=C(c1ccco1)N1CCc2ccc(NS(=O)(=O)Cc3ccccc3)cc21 | – | –
CCC(C)NC(=O)Cn1c(=O)n(-c2cc(OC)cc(OC)c2)c(=O)c2ccccc21 (stereo not drawn) | – | ·
Cc1ccc(C(CNC(=O)NC2CCCCC2)N2CCOCC2)cc1 (stereo not drawn) | + | –
O=C(C1CCCC1)N1CCc2ccc(NC(=O)C3(c4ccccc4)CCOCC3)cc21 | · | –
Cc1ccccc1N1CCN(S(=O)(=O)N(C)C)CC1 | – | ·
COc1ccc(OCC(=O)N2CCN(c3nccn3-c3ccccc3F)CC2)cc1 | – | –
O=C(Nc1ccc(SCCN2CCOCC2)nn1)c1cccc(F)c1 | – | –
COc1ccc(OCC(=O)NCCc2ccc(OC)c(OC)c2)cc1 | – | –
CCS(=O)(=O)Nc1ccc2c(c1)N(C(=O)C(C)(C)C)CC2 | – | –
O=C(Nc1ccc(F)c(Cl)c1)c1cc(C2CC2)n(C2CCS(=O)(=O)C2)n1 (stereo not drawn) | + | –
SMILES | GluA2 TARP mod | GIRK2 activator
CCC(=O)Nc1sc2c(c1-c1nc3ccccc3s1)CCN(Cc1ccccc1)C2 | – | ·
COc1cccc(OCCn2c(CN3CCCCC3)nc3ccccc32)c1 | – | ·
COc1ccc2nc(-c3ccc(OC)c(NC(=O)c4c(F)cccc4Cl)c3)cn2n1 | – | –
O=C(c1csc(Nc2ccc(OC(F)F)cc2)n1)N1CCCC1 | + | –
O=C(NCc1cccc2ccccc12)N(CCc1ccccc1)Cc1ccccn1 | + | –
Cc1ccc(C(=O)Nc2ccc(Nc3nc(C)cc(N4CCCCC4)n3)cc2)cc1 | + | ·
CNS(=O)(=O)c1ccc(C(=O)Nc2cccc(C(F)(F)F)c2)o1 | + | –
CCCN(CCC)S(=O)(=O)c1ccc(C(=O)Nc2nnc(-c3cc(C)n(C)n3)o2)cc1 | – | –
COc1ccc(CNC(=O)C(=O)Nc2ccc3c(c2)N(C(=O)C(C)C)CCC3)cc1 | – | –
CSCCn1c(=NC(=O)c2cc(C)no2)sc2cc3c(cc21)OCCO3 | + | –
O=C(NCC1COC2(CCCCC2)O1)C1CCCC1 (stereo not drawn) | – | –
O=C(CSc1nc(-c2ccccc2)[nH]c1S(=O)(=O)c1ccccc1)NC1CCCC1 | – | –
COCC(C)(O)CNC(=O)c1cn(C)nc1OC (stereo not drawn) | + | –
CN(C)S(=O)(=O)N1CCN(CC(=O)Nc2cc(Cl)ccc2Cl)CC1 | – | ·
COc1cc(OC)cc(C(=O)NCC(c2cccn2C)N2CCCC2)c1 (stereo not drawn) | – | –
CCOC(=O)Cn1c(=NC(=O)c2ccn(CC)n2)sc2c(C)cc(C)cc21 | · | –
CN(C)CCNC(=O)C(=O)Nc1ccc([N+](=O)[O-])cc1 | – | ·
Cc1nc2ccc(NC(=O)c3cccc(S(=O)(=O)C(C)C)c3)cc2s1 | – | –
O=C1CC(c2nc3ccccc3n2Cc2ccc(F)cc2)CN1Cc1ccccc1 (stereo not drawn) | + | ·
COc1ccccc1CNC(=O)CCc1csc(NC(=O)c2ccc(Cl)cc2)n1 | + | –
CC(=O)Nc1cccc(NC(=O)C(=O)NCCCN(C)C)c1 | + | ·
C=C(Br)Cn1c(C2CC(=O)N(CCCC)C2)nc2ccccc21 (stereo not drawn) | – | –
COCCNC(=O)NCC1(c2cccs2)CC1 | + | –
O=c1ccc(-c2ccccc2)nn1CCCNS(=O)(=O)c1ccc2c(c1)CCCC2 | + | –
Cc1ccc(C)c(Sc2cc(N3CCC(C(=O)NCC(C)C)CC3)ncn2)c1 | – | –
SMILES | GluA2 TARP mod | GIRK2 activator
COc1ccc(CNC(=O)C(=O)Nc2c(C(N)=O)oc3ccccc23)cc1 | – | –
COC(=O)c1ccc(CSc2c(CC(C)C)cnc3c2c(=O)n(C)c(=O)n3C)cc1 | – | ·
COc1coc(C(=O)Nc2nc3ccc([N+](=O)[O-])cc3s2)cc1=O | + | –
CN(C1CCCC1)S(=O)(=O)c1ccc(C(=O)Nc2c(C(N)=O)oc3ccccc23)cc1 | – | ·
O=C(NCCN1CCOCC1)C(=O)Nc1ccc(F)c([N+](=O)[O-])c1 | – | –
COc1ccccc1CNC(=O)C(=O)Nc1ccc(F)c(Cl)c1 | – | –
COC(=O)c1ccc(CSc2ccnc3c2c(=O)n(C)c(=O)n3C)o1 | – | –
O=C(NCc1ccccc1Cl)C(=O)NCC(c1ccc(F)cc1)N1CCOCC1 (stereo not drawn) | – | –
Cc1cc(NC(=O)C(=O)NCC2(c3cccs3)CCCC2)c2ccccc2n1 | · | 6.0%[75 µM]
O=C(CN1C(=O)c2ccccc2C1=O)NCC1CCN(C2CCCC2)CC1 | · | –
Cc1cccc(Nc2ccc(NCCNC(=O)Nc3ccc(C)c(F)c3)nn2)n1 | – | –
O=S(=O)(NCC(O)(c1ccccc1)C(F)(F)F)c1ccc(F)c(Cl)c1 (stereo not drawn) | – | –
COc1cccc(-c2cc(CC(=O)NCCCN3CCOCC3)no2)c1 | + | –
COc1ccc(CNC(=O)C(=O)Nc2ccc(NC(C)=O)cc2)cc1 | – | –
COCCCn1c(N)c(S(=O)(=O)c2cc(C)ccc2C)c2nc3ccccc3nc21 | – | –
COCCCn1c(N)c(S(=O)(=O)c2ccc(Cl)cc2)c2nc3ccccc3nc21 | + | –
Cc1ccc(S(=O)(=O)CCCC(=O)N(Cc2ccccc2)Cc2ccccc2)cc1 | + | –
O=C(N(CCc1ccccc1)Cc1ccccn1)C12CC3CC(CC(C3)C1)C2 | + | –
CCSc1nnc(NC(=O)Cn2c(-c3cnccn3)nc3ccccc32)s1 | – | –
COCCCn1c(N)c(S(=O)(=O)c2ccc(OC)cc2)c2nc3ccccc3nc21 | – | –
CCOC(=O)Nc1ccc2c(c1)NC(=O)C(C)(C)CO2 | – | –
COc1ccc(C(=O)Nc2cc(C)nn2-c2nc3c(cnn3-c3ccc(C)c(C)c3)c(=O)[nH]2)c(OC)c1 | – | –
